Data on 13 molecules can be found in PubChem BioAssay (NCI).

The panel holds about 83,000 compounds, 20% with a hit somewhere; the sample as a whole holds those more often.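 The test compound was applied at a single concentration to cells in 96-well plates for 48 hours, and percent growth was recorded.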 Unmarked numbers belong to inactive results. The calls were made as follows: active = growth percent below 10; inactive = the rest.

This test has as its system SN12C renal. Nature of the test: NCI-60 one-dose screen, 48 h (100 = growth as untreated, 0 = no growth, -100 = all killed). Conditions: 10 µM unless noted.
Consider `C#C[C@]1(O)CC[C@H]2[C@@H]3CC=C4c5sc(N(C)c6ccccc6)nc5CC[C@]4(C)[C@H]3CC[C@@]21C`, for which the growth was 91.2%. As to `CC(=O)c1c([Si](C)(C)C)c2cc(C#N)ccn2c1C(=O)c1ccc(Br)cc1`, the growth was 96.6%. With `O=C(CSc1nc2ccccc2c(=O)n1-c1ccc(Cl)c(Cl)c1)Nc1ccc(S(=O)(=O)Nc2ccc(Cl)nn2)cc1` the figure was 96.4%. `C#CCN(C)CCCOc1ccc(NCc2ccc(/C=C/C(=O)NO)cc2)cc1Cl`: the growth is 12.1%. As for `O=C(NNc1nc2cc(F)cc(F)c2n2cccc12)c1cccnn1`, the growth is 18.5%.

`COc1ccc(/C(=N\NC(N)=S)c2ccc(Cl)cc2)cc1OC`: the growth is 29%. With `COc1ccc(-c2c(C(N)=O)c(N)n(Cc3nc4ccccc4[nH]3)c(=O)c2C#N)c(OC)c1` the figure was 101%. For `Cc1cc(Br)ccc1-n1cc(C#N)c(N)c1C(=O)c1ccc(Br)cc1`, the growth is 110%. With `CN1CCN(Cc2ccc(NC(=O)c3cncc(C#Cc4cnc(N)nc4)c3)cc2C(F)(F)F)CC1` the figure was 11.5%. Turning to `CCOC(=O)c1c(NC(=O)c2ccc(C(F)(F)F)cc2)sc2c3c(ccc12)OCN(C)C3`, the growth is 48.1%. With `O=C1CSC(c2cn(-c3ccccc3)nc2-c2ccc(Cl)cc2)N1c1ccccc1` (stereo not drawn) the figure was 114%; with `COc1ccc(-c2c3c(cn2Cc2cccc(OC)c2)-c2oncc2CCC3)cc1`, 96.6%; with `C#C[C@]1(O)CC[C@H]2[C@@H]3CC=C4c5sc(Nc6ccc(C)cn6)nc5CC[C@]4(C)[C@H]3CC[C@@]21C`, 45.9%.
